Experimental findings from the supplement of paper PMC3334620 are described below.

The full ranking holds about 33,000 sequences; the median of “E-score (-0.5 to 0.5)” is about -0.032, and the highest 2% start at about 0.36. What follows is part of a selection rich in the highest values, with near analogues and random picks from the rest.

The target of this assay is T1, Sko1 (UniProt Q02100).
T1 sequence: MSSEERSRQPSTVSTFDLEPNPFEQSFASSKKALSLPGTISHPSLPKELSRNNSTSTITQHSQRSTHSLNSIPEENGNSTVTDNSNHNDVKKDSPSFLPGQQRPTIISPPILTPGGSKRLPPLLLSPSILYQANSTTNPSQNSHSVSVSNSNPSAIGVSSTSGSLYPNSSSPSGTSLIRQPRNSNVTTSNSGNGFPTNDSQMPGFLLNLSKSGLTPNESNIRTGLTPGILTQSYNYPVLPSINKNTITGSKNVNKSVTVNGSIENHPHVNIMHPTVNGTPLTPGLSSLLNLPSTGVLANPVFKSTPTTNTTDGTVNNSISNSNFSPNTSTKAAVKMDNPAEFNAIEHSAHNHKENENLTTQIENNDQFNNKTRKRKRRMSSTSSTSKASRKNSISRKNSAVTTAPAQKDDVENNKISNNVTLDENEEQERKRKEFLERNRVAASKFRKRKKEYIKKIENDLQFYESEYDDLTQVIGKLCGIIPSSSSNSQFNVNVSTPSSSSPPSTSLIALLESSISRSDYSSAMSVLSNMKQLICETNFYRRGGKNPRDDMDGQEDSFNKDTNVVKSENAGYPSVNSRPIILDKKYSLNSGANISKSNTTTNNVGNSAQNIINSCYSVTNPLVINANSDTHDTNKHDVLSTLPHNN
The assay is described as follows: PBM E-score (8-mer binding enrichment) (E-score (-0.5 to 0.5)); higher = stronger / more preferred TF binding. The conditions noted are these: protein concentration: 200 nM; construct: GST-full length. The essentials:
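Using PURExpress in vitro transcription/translation, GST-tagged yeast transcription factors were made in full-length or DNA-binding-domain form. These were applied at about 100-200 nM to double-stranded universal all-10-mer Agilent arrays, and bound protein was detected with fluorescent anti-GST. Scans were normalised with masliner before the Universal PBM Analysis Suite assigned E-scores to ungapped eight-base words pooled with their reverse complements.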
For the sequence AATTACAC, the “PBM E-score” value is 0.0946.

On to CGATGACG, for which the “PBM E-score” value was 0.482.

For ACCCGTAC, the “PBM E-score” value was -0.107.

Take AGGAGCCC: the “PBM E-score” value was determined as -0.142.

For CGCCTGAC, the “PBM E-score” value was 0.0438.

For the sequence CATAATAG, the “PBM E-score” value was 0.116.

TAACATCA: the “PBM E-score” value is 0.367.

CGAAGAAG: the “PBM E-score” value was 0.0371.

Turning to ACGTTATA, the “PBM E-score” value was 0.426.

AGGCGCGG: the “PBM E-score” value is -0.242.

Take CAGACGCA: the “PBM E-score” value is 0.055.

CCGTCTTA: the “PBM E-score” value is 0.00816.

With ATGACATC, the “PBM E-score” value was 0.44.

On to AACAGTGG, for which the “PBM E-score” value is -0.244.

CCAACGTA: the “PBM E-score” value was found to be 0.387.

In the case of CCATTACA, the “PBM E-score” value was 0.089.

As to TGAATGAA, the “PBM E-score” value is 0.197.

With CTTAGTTC, the “PBM E-score” value came to 0.0167.

On to CATTTACG, for which the “PBM E-score” value amounted to 0.369.

With CACGTTAG, the “PBM E-score” value worked out at 0.2.

For the sequence ACGTGCGG, the “PBM E-score” value came out at 0.308.

Take GACCTTAC: the “PBM E-score” value was 0.0378.

ATTATGAC: the “PBM E-score” value was 0.349.

Turning to CATGCGTC, the “PBM E-score” value is 0.161.

As for GTCGTAAC, the “PBM E-score” value is 0.267.

CACGCATA: the “PBM E-score” value was 0.0358.

ATATGCCA: the “PBM E-score” value is -0.0891.

Take CTTGCTTC: the “PBM E-score” value is 0.0228.

Take AGGTAACT: the “PBM E-score” value was 0.0427.

For ATGACGGA, the “PBM E-score” value amounted to 0.419.

For AGTACATC, the “PBM E-score” value was determined as 0.142.

As for ACACGTAG, the “PBM E-score” value amounted to 0.433.

Consider AGACTTAT, for which the “PBM E-score” value was -0.0312.

Regarding AAGACGCG, the “PBM E-score” value was -0.115.

CAAGTCTA: the “PBM E-score” value was -0.0923.

Take AACTAATT: the “PBM E-score” value was 0.182.

Consider ATACGGAT, for which the “PBM E-score” value turned out to be 0.111.

With CGTTATGA, the “PBM E-score” value was 0.267.

AGAGAGGC: the “PBM E-score” value was -0.353.

Take ATGTGTGC: the “PBM E-score” value was -0.0761.

For the sequence AACACAAA, the “PBM E-score” value was 0.0722.

As for CGGCTACG, the “PBM E-score” value is 0.243.

In the case of CCACTCGC, the “PBM E-score” value amounted to -0.25.

As for CTCATATA, the “PBM E-score” value was 0.0195.

For the sequence ACGTACCC, the “PBM E-score” value stood at 0.435.

In the case of AGCCTTTA, the “PBM E-score” value is 0.0785.

As to ATGTGACG, the “PBM E-score” value is 0.44.

For TCATAGAA, the “PBM E-score” value turned out to be 0.219.

Consider ACGAAGGG, for which the “PBM E-score” value is 0.129.

For the sequence AATGTCGA, the “PBM E-score” value is 0.217.

Turning to GCGTAATA, the “PBM E-score” value amounted to 0.421.

Regarding TGACATCA, the “PBM E-score” value amounted to 0.466.

For ATTACTCG, the “PBM E-score” value was 0.204.

Regarding CCCGGTAA, the “PBM E-score” value is -0.206.

As for ACGTAGCC, the “PBM E-score” value came to 0.388.

Take ATACTTTC: the “PBM E-score” value was determined as 0.0725.

On to GTACGGAC, for which the “PBM E-score” value was found to be -0.0428.

With GGGACGAA, the “PBM E-score” value is -0.164.

Regarding AGCGAACC, the “PBM E-score” value amounted to 0.0124.

Turning to ACACACGA, the “PBM E-score” value came out at 0.213.

In the case of CGCCGTGC, the “PBM E-score” value came to -0.189.

GCGTCCAC: the “PBM E-score” value was determined as -0.0966.

For CCCCGTAA, the “PBM E-score” value was 0.0319.

As to ACCGTCCG, the “PBM E-score” value was -0.304.

With ATCCGTAC, the “PBM E-score” value is 0.151.

In the case of CCGTATTA, the “PBM E-score” value stood at 0.152.

Consider TATTACAA, for which the “PBM E-score” value was 0.221.

With GTGTCATA, the “PBM E-score” value is 0.298.

Regarding ACGTCGTC, the “PBM E-score” value turned out to be 0.387.

In the case of GATAGTCC, the “PBM E-score” value turned out to be -0.141.

In the case of TGCGTCAA, the “PBM E-score” value came out at 0.377.

Turning to AATATGAG, the “PBM E-score” value worked out at 0.146.

With GCGTAACA, the “PBM E-score” value was 0.317.

As for CGTCATCA, the “PBM E-score” value is 0.489.

Consider ATGGTGGC, for which the “PBM E-score” value was -0.29.

For the sequence AGAGTCAT, the “PBM E-score” value was -0.0362.

On to AATCATAG, for which the “PBM E-score” value is 0.126.

In the case of TTCATAAA, the “PBM E-score” value was 0.0982.

Regarding GTGACGGA, the “PBM E-score” value was 0.174.

Take CGAACGTC: the “PBM E-score” value turned out to be 0.238.

CCGTACCG: the “PBM E-score” value is -0.208.

Consider ATCGTACG, for which the “PBM E-score” value is 0.282.

Take ATCTAGAG: the “PBM E-score” value is -0.0987.

In the case of AAGTCGTG, the “PBM E-score” value was 0.00032.

Regarding AACCGTTG, the “PBM E-score” value was -0.00171.

With CCTGACGA, the “PBM E-score” value turned out to be 0.24.

As for CCGGACTC, the “PBM E-score” value was -0.16.

For the sequence GGACGAAA, the “PBM E-score” value was -0.0622.

Regarding GACGTTGA, the “PBM E-score” value turned out to be 0.269.

Turning to AGGAGTGA, the “PBM E-score” value was 0.0137.

For the sequence AGGTGGTG, the “PBM E-score” value was -0.0259.

Take CCTGCGGC: the “PBM E-score” value worked out at -0.427.

As to AAGCACGG, the “PBM E-score” value came out at -0.00706.

Turning to TACGGCTA, the “PBM E-score” value amounted to -0.0295.

Take ACCGAGGC: the “PBM E-score” value was determined as -0.319.

With AACGTGAT, the “PBM E-score” value is 0.333.

As to CGATTGTC, the “PBM E-score” value was determined as 0.0842.

For the sequence GGCGCCAA, the “PBM E-score” value is -0.179.

Take CGTAACTC: the “PBM E-score” value is 0.331.

As to GCGGTTAA, the “PBM E-score” value worked out at -0.186.

AGCGTAAG: the “PBM E-score” value is 0.0565.

Turning to ACGTCTGG, the “PBM E-score” value was 0.331.

AAGTCACA: the “PBM E-score” value was found to be 0.0509.

AGGTACAG: the “PBM E-score” value came out at -0.145.

For CACGCCGG, the “PBM E-score” value is -0.211.

Turning to AATGACGA, the “PBM E-score” value was 0.476.

As for TCACGTCA, the “PBM E-score” value is 0.484.

In the case of AGATTACG, the “PBM E-score” value was 0.459.

With ATGAAATG, the “PBM E-score” value came out at -0.059.
